For ten sequences, sensor-assay potency score (higher = more potent) results are on record in the OligoGym collection.
Note: reference of the scale not given here.

The target in one test is FANCF. In words: pooled miR-30 sensor sort-seq; sequence = guide strand. Conditions: shRNA.
For the sequence TTTTGTAAACTATATATTCTAT, the sensor-assay potency score (higher = more potent) is -0.511.

Regarding ATAGCCATTGAAGCGCAGCATG, the sensor-assay potency score (higher = more potent) is -1.41. On the same count and under the same terms, the result for TTGGAGTGTCTCCTCATCGGCG reads -0.931; that for TTCATCAGAGAGTCCTCCTGGA, 0.554; that for TGACAGAGGCTTTGAAACCTAT, -1.18.

In the next test the target is FANCG. The test is described as above. Conditions: shRNA.
As to AAGTACAACAGTGCTCTCTGTG, the sensor-assay potency score (higher = more potent) is 0.113. Same read-out and setting: in the case of TTGGGTAGCAGAGATGATGTGC it was 0.442; in that of TAGGCTCCGCTGGATATCCTGG, -1.03; in that of TAGTAATTCTACCTCAATGAGA, -0.931.

TAGCTTTCTAGGTACAGGGGGA: the sensor-assay potency score (higher = more potent) is -0.426.
